From PubChem BioAssay come the findings set out here.

Experiment [1] is described as follows: inhibitors of TNFa-induced NFkB p65 translocation, primary screen, imaging, HUVEC, MLSMR starter and 10KST1 sets (AID 438).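 For inhibition: signal is the nuclear over cytoplasmic p65 intensity ratio per well.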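 Note: compound added about 3h40 before a 20 min TNFalpha stimulation.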 To be noted: HUVEC TNFa-induced p65 nuclear translocation; cell count: measured here: nuclei count (cytotoxicity indicator), at 2.08 µM; inhibition: at 2 µM, stronger effect = higher value, 0% TNFa-plus-vehicle, 100% no-TNFa wells.
Experiment [2] is described as follows: inhibitors of mutant huntingtin aggregation, primary screen, imaging, exon1htt(103Q)mCFP cells, high-content imaging (AID 483;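 active = visual image review flags a hit and inhibition of aggregation exceeds 20%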;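 note: compound exposure lasted 3 days before fixation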;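 for nuclei count: percent of the per-plate median nuclei count of sample wells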). The settings on record: exon1htt(103Q)mCFP cell line, aggregate imaging, at 2 µM; inhibition of aggregation: stronger effect = higher value; nuclei count: measured here: cell count, toxicity.
Experiment [3] can be described thus: inhibitors of E-selectin induction by TNFa, primary screen, imaging, HUVEC, immunofluorescence, MLSMR starter and 10KST1 sets (AID 487;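 active = visually confirmed hit in the image check and inhibition above 20%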;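 for inhibition: signal is fraction of cell area covered by stained E-selectin grains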;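 for nuclei count: 100% = median nuclei count of all wells on the same plate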). To be noted: HUVEC TNFalpha-induced E-selectin immunofluorescence imaging, at 2 µM; inhibition: stronger effect = higher value; nuclei count: measured here: cell number, toxicity.
Experiment [4] has as its target Voltage-gated potassium channel subunit beta-2 (Rattus norvegicus) (UniProt P62483). The experiment in a line: KvBeta enzyme negative modulators, primary screen, biochemical, NADPH fluorescence (AID 622;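 active = fluorescence slope higher than the sample average by over 3 SD, cut at about -0.22 in these data, passing the limit was not always enough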;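 note: slope of raw intensity against log time taken from 70 to 1610 s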). To be noted: recombinant KvBeta, 4-cyanobenzaldehyde reduction, at 10 µM, stronger effect = higher value.
For experiment [5] the target is unchanged. The experiment in a line: KvBeta positive modulators, primary screen, biochemical, NADPH fluorescence (AID 623;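 active = NADPH fluorescence slope more negative than the mean of all samples by about 3 SD, 99.7% confidence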;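 note: fluorescence intensity change per second fitted from 20 to 320 s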). The settings on record: Recombinant KvBeta, NADPH fluorescence decrease slope, 10 min; at 10 µM; stronger effect = lower value.
For experiment [6], the target named is Alpha-2C adrenergic receptor (Homo sapiens) (UniProt P18825). The experiment in a line: modulators of alpha2C/GIRK thallium flux, primary screen, cell-based, HEK293 alpha2C/GIRK1/2 (AID 624;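 active = fluorescence slope after compound addition differing from the mean of all screened samples at 99.7% confidence, in either direction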;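 note: slope of fluorescence ratio to pre-addition baseline per second over 15 to 24 s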). To be noted: thallium flux BTC fluorescence, at 10 µM, actives lie on both sides.
Sequence of Alpha-2C adrenergic receptor (Homo sapiens) (P18825 whole entry, looked up): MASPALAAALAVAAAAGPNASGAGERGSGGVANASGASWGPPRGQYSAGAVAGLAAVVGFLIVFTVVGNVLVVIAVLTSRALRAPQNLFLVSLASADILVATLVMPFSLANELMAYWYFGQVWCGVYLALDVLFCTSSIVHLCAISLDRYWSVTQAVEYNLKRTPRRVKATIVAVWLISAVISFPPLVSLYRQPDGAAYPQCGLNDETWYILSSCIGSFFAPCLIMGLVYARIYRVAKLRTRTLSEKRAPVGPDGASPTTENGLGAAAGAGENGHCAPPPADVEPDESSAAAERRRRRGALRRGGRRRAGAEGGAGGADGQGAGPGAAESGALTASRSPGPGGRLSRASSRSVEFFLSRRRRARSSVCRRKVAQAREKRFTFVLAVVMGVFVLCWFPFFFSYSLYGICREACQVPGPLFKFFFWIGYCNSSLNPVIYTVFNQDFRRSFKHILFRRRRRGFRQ
The nature of experiment [7]: inhibitors of Sendai virus-induced IRF3 signaling, primary screen, TLR/RLR signaling modifier project, cell-based, Sendai virus stimulus, luciferase, 10K MLSCN set (AID 602276;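 active = inhibition at or above 50% at 10 µM; inactive = inhibition below 50%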;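 note: firefly luciferase from ISG56 promoter only with Renilla not read in this screen; 0% = Sendai virus plus DMSO and 100% = medium plus DMSO without virus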). To be noted: HEK293 RL24 IRF3 luciferase reporter, at 10 µM, stronger effect = higher value. In general terms: A reporter such as luciferase makes a cellular process visible.
Experiment [8] in a line: inhibitors of poly I:C-induced TLR3 signaling, primary screen, cell-based, poly I:C stimulus, luciferase, 10K MLSCN set (AID 602277;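 active = inhibition of the reporter signal at or above 50%; inactive = inhibition below 50%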). To be noted: HEK293-TLR3 RL24 IRF3 luciferase reporter, at 10 µM, stronger effect = higher value.

Calls of active or inactive are those of the source.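 Rule for the calls, unless noted: active = inhibition above 20% together with a positive visual image hit; inconclusive = visual image hit but inhibition not above 20%; inactive = no visual image hit.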

Sequence of Voltage-gated potassium channel subunit beta-2 (Rattus norvegicus) (P62483 whole entry, looked up): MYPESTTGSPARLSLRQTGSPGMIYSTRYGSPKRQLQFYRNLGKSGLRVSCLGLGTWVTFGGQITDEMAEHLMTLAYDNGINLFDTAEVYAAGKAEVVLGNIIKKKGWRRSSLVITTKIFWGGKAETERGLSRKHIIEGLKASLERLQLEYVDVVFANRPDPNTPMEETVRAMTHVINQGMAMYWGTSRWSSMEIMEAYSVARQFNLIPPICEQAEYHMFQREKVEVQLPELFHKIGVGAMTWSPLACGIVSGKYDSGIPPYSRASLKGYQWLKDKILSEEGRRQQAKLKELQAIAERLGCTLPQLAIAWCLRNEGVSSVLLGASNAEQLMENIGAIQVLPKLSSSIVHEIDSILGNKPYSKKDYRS

Consider `CC(=O)c1n[nH]nc1NC(=O)c1ccccc1`, for which the cell count in experiment [1] was 574. The inhibition in experiment [1] was -25.8% (inactive); in experiment [3], -46.6% (inactive); in experiment [7] it was 4.32% (inactive); in experiment [8], -46% (inactive). Moreover, the inhibition of aggregation in experiment [2] is -6.9% (inactive). The nuclei count in experiment [2] came to 100%; in experiment [3] it was 119%. For the same compound, the fluorescence slope in experiment [4] is -0.525 (inactive). For the same compound, in experiment [5], the NADPH fluorescence slope is -2.5e-05 (inactive). The slope in experiment [6] was 0.00678 (inactive).
In the case of `CCSc1nnc(NC(=O)c2ccccn2)s1`, the cell count in experiment [1] turned out to be 351. Moreover, the inhibition was 2.9% (inactive) in experiment [1], 21.4% (inactive) in experiment [3], 4.15% (inactive) in experiment [7] and 15.7% (inactive) in experiment [8]. Further, the inhibition of aggregation in experiment [2] is 13.2% (inactive). Besides, the nuclei count worked out at 85.6% in experiment [2] and 102% in experiment [3]. Also, in experiment [4], the fluorescence slope was -0.583 (inactive). In addition, the NADPH fluorescence slope in experiment [5] was 3.3e-06 (inactive). Also, the slope in experiment [6] is 0.00493 (inactive).
`O=C1CCCCCN1CSc1nc2ccccc2s1`: the cell count in experiment [1] came to 686. Further, the inhibition in experiment [1] is -17.2% (inactive); in experiment [3], 7.2% (inactive); in experiment [7], 18.8% (inactive); in experiment [8], 27.7% (inactive). Besides, in experiment [2], the inhibition of aggregation was -3.1% (inactive). The nuclei count in experiment [2] was 106%; in experiment [3], 97.6%. In addition, the fluorescence slope in experiment [4] was -0.433 (inactive). In experiment [5], the NADPH fluorescence slope is -0.000138 (inactive). Moreover, the slope in experiment [6] was 0.00664 (inactive).
In the case of `CC(=O)Nc1c(C(=O)O)[nH]c2ccccc12`, in experiment [1], the cell count was found to be 463. The inhibition in experiment [1] was -9.1% (inactive); in experiment [3] it was -46.4% (inactive); in experiment [7], 0.607% (inactive); in experiment [8], 19.4% (inactive). Besides, the inhibition of aggregation in experiment [2] was -7.5% (inactive). The nuclei count was found to be 96% in experiment [2] and 104% in experiment [3]. Further, the fluorescence slope in experiment [4] is -0.367 (inactive). In addition, the NADPH fluorescence slope in experiment [5] was -2e-05 (inactive). Moreover, in experiment [6], the slope is 0.00513 (inactive).
Turning to `FC(F)(F)c1cc(-c2ccco2)nc(NCc2ccco2)n1`, the cell count in experiment [1] is 589. Further, the inhibition in experiment [1] is 14.6% (inactive); in experiment [3], -24.3% (inactive); in experiment [7], 14.2% (inactive); in experiment [8], 13.8% (inactive). For the same compound, the inhibition of aggregation in experiment [2] was 28.3% (inactive). Also, the nuclei count is 95.5% in experiment [2] and 94.8% in experiment [3]. Moreover, in experiment [4], the fluorescence slope is -0.194 (inactive). Moreover, in experiment [5], the NADPH fluorescence slope is -3e-05 (inactive). In experiment [6], the slope is 0.00472 (inactive).
For the compound `O=C1c2ccccc2C(=O)N1CCCCN1CCN(CCCCN2C(=O)c3ccccc3C2=O)CC1`, in experiment [1], the cell count stood at 401. For the same compound, the inhibition was -3.5% (inactive) in experiment [1], -22.5% (inactive) in experiment [3], 14.1% (inactive) in experiment [7] and 10.6% (inactive) in experiment [8]. Also, the inhibition of aggregation in experiment [2] was 17.2% (inactive). The nuclei count came out at 2.4% in experiment [2] and 86.8% in experiment [3]. In addition, the fluorescence slope in experiment [4] was -0.408 (inactive). The NADPH fluorescence slope in experiment [5] is -3.8e-05 (inactive). Moreover, the slope in experiment [6] is 0.00409 (inactive).
As to `Cc1ccc(NC(=O)c2ccccc2F)nc1`, the cell count in experiment [1] turned out to be 336. In addition, the inhibition was -8.1% (inactive) in experiment [1], -16.4% (inactive) in experiment [3], -16.7% (inactive) in experiment [7] and -41.6% (inactive) in experiment [8]. Moreover, the inhibition of aggregation in experiment [2] was 0.7% (inactive). Moreover, the nuclei count in experiment [2] came out at 123%; in experiment [3], 111%. For the same compound, the fluorescence slope in experiment [4] was -0.374 (inactive). Moreover, the NADPH fluorescence slope in experiment [5] was -6.3e-05 (inactive). Besides, in experiment [6], the slope was 0.00526 (inactive).
`Cc1ccccc1C(=O)Nc1c(C(=O)N2CCCC2)cnn1-c1ccccc1`: the cell count in experiment [1] stood at 314. Moreover, the inhibition in experiment [1] was -6.8% (inactive); in experiment [3] it was -34.4% (inactive); in experiment [7], 13.2% (inactive); in experiment [8], 26.1% (inactive). For the same compound, the inhibition of aggregation in experiment [2] is 2.8% (inactive). The nuclei count in experiment [2] was determined as 83.6%; in experiment [3], 84%. In experiment [4], the fluorescence slope is -0.596 (inactive). For the same compound, the NADPH fluorescence slope in experiment [5] is -2.6e-05 (inactive). The slope in experiment [6] was 0.00707 (inactive).
In the case of `CC(C)Cn1c(-c2ccc(F)cc2)n[nH]c1=S`, in experiment [1], the cell count stood at 390. Besides, the inhibition in experiment [1] is 2.6% (inactive); in experiment [3] it was -69.3% (inactive); in experiment [7] it was 9.62% (inactive); in experiment [8], 12.7% (inactive). For the same compound, in experiment [2], the inhibition of aggregation was -11.3% (inactive). The values for the nuclei count in experiment [2] and in experiment [3] were 106% and 118%, respectively. Besides, in experiment [4], the fluorescence slope was -0.395 (inactive). For the same compound, in experiment [5], the NADPH fluorescence slope was -3.7e-05 (inactive). For the same compound, the slope in experiment [6] was 0.0039 (inactive).
For `COc1cc(C2N=C(c3ccccc3)NO2)cc(Br)c1O` (stereo not given), the cell count in experiment [1] was determined as 770. For the same compound, the inhibition in experiment [1] was 4.6% (inactive); in experiment [3], -121% (inactive); in experiment [7], -15.8% (inactive); in experiment [8], -15.1% (inactive). For the same compound, the inhibition of aggregation in experiment [2] is -13.7% (inactive). In addition, the nuclei count was found to be 94.3% in experiment [2] and 108% in experiment [3]. Further, in experiment [4], the fluorescence slope is -0.546 (inactive). Besides, in experiment [5], the NADPH fluorescence slope was 2.2e-05 (inactive). Further, the slope in experiment [6] is 0.00675 (inactive).
For the compound `O=S(=O)(c1ccc(F)c(Cl)c1)N1CCCC1`, the cell count in experiment [1] was 331. In addition, the inhibition in experiment [1] was 2.2% (inactive); in experiment [3] it was 31.8% (inactive); in experiment [7], 2.45% (inactive); in experiment [8], 30.3% (inactive). Besides, in experiment [2], the inhibition of aggregation is 8.7% (inactive). In addition, the values for the nuclei count in experiment [2] and in experiment [3] were 98.5% and 99.6%, respectively. Further, in experiment [4], the fluorescence slope is -0.486 (inactive). For the same compound, in experiment [5], the NADPH fluorescence slope is -1e-05 (inactive). Moreover, in experiment [6], the slope was 0.00653 (inactive).
`O=C(CSc1ncnc2c1oc1ccccc12)NCc1ccco1`: in experiment [1], the cell count worked out at 398. In addition, the inhibition in experiment [1] was 1.5% (inactive); in experiment [3], -38.6% (inactive); in experiment [7], 15.1% (inactive); in experiment [8] it was 25% (inactive). For the same compound, in experiment [2], the inhibition of aggregation was -6.6% (inactive). Further, the nuclei count in experiment [2] was found to be 99.3%; in experiment [3], 105%. For the same compound, the fluorescence slope in experiment [4] was -0.61 (inactive). Moreover, the NADPH fluorescence slope in experiment [5] is -2.9e-05 (inactive). Moreover, the slope in experiment [6] was 0.00442 (inactive).
With `Cc1nc2ncnn2c(C)c1CCC(=O)NCCCN1CCN(c2cccc(Cl)c2)CC1`, the cell count in experiment [1] is 352. Besides, the inhibition in experiment [1] is -2% (inactive); in experiment [3] it was -40.4% (inactive); in experiment [7], 4.7% (inactive); in experiment [8], 16.9% (inactive). Moreover, the inhibition of aggregation in experiment [2] was -0.5% (inactive). The nuclei count was 99.1% in experiment [2] and 107% in experiment [3]. In addition, in experiment [4], the fluorescence slope was -0.505 (inactive). In addition, the NADPH fluorescence slope in experiment [5] was -5.1e-05 (inactive). The slope in experiment [6] was 0.0065 (inactive).
`CCCC1c2ccc(C)n2CCN1C(=O)Nc1ccccc1Cl` (stereo not given): the cell count in experiment [1] turned out to be 243. Also, the inhibition was 2.3% (inactive) in experiment [1], -1% (inactive) in experiment [3], -53.4% (inactive) in experiment [7] and -190% (inactive) in experiment [8]. The inhibition of aggregation in experiment [2] is -6.4% (inactive). The nuclei count in experiment [2] amounted to 100%; in experiment [3] it was 94.7%. Moreover, in experiment [4], the fluorescence slope is -0.564 (inactive). Further, the NADPH fluorescence slope in experiment [5] is 2.7e-05 (inactive). Besides, in experiment [6], the slope was 0.0054 (inactive).
On to `COc1ccc(S(=O)(=O)N2CCN(CC(=O)Nc3ccc(F)c(F)c3)CC2)cc1`, for which the cell count in experiment [1] was 322. Moreover, the inhibition in experiment [1] is -7.6% (inactive); in experiment [3], -62.9% (inactive); in experiment [7] it was 22.7% (inactive); in experiment [8], 32% (inactive). For the same compound, the inhibition of aggregation in experiment [2] is 9.7% (inactive). For the same compound, the nuclei count was 94.6% in experiment [2] and 97.3% in experiment [3]. Moreover, the fluorescence slope in experiment [4] was -0.51 (inactive). Also, the NADPH fluorescence slope in experiment [5] is -2.7e-05 (inactive). In experiment [6], the slope was 0.00502 (inactive).

What is called inhibition is the drop in the measured response relative to a control, in per cent.
